Common to all, as to assay: cell viability relative to vehicle control; higher = less cytotoxic
Holding throughout (details): 10 µM

One assay relates to K562. In short, it runs like this:
(§1)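 Mutant clones made by CRISPR editing and their isogenic wild-type counterparts, from four leukaemia lines, were exposed to a single 10 µM dose of each library compound for 48 h. The supernatant was then removed and CellTiter-Glo luminescence was read. Viability was reported as percent of the on-plate vehicle control.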

The next assay has as its system MARIMO. In short, it runs like this:
as §1

For a further assay, the system named is MOLM14. The essentials: as §1
The next assay relates to OCI-AML2. The essentials:
as §1

The structures appear in SMILES notation. “And” between values parts separate entries of the source, which are not always exact repeats. Equal values may be shown once. Where a name gives a salt, the structure may show the parent alone.

`O=C(c1ccccc1)C(O)O` [Phenylglyoxal hydrate]: the cell viability in the assay on K562 (SRSF2 genotype: SRSF2 P95H/wt) was 95.7% and 96.9%; in the assay on K562 (SRSF2 genotype: SRSF2 wt/wt), 104%; with MARIMO (SRSF2 genotype: SRSF2 P95H/wt), 86.3%; in the assay on MARIMO (SRSF2 genotype: SRSF2 wt/wt), 86.1%; with MOLM14 (SRSF2 genotype: SRSF2 P95H/wt), 67.8%; in the assay on MOLM14 (SRSF2 genotype: SRSF2 wt/wt) it was 66%. The results for the cell viability in the assay with OCI-AML2 (SRSF2 genotype: P95H/wt) and in the assay on OCI-AML2 (SRSF2 genotype: wt/wt) were 81.6% and 100%, respectively.

On to `Clc1ccc(COC(Cn2ccnc2)c2ccc(Cl)cc2Cl)c(Cl)c1` (configuration not stated) [Miconazole (Monistat)], for which the cell viability with K562 (SRSF2 genotype: SRSF2 P95H/wt) was 65.6% and 81%; with K562 (SRSF2 genotype: SRSF2 wt/wt), 62.2%; in the assay with MARIMO (SRSF2 genotype: SRSF2 P95H/wt), 61.1%; with MARIMO (SRSF2 genotype: SRSF2 wt/wt), 73%; in the assay with MOLM14 (SRSF2 genotype: SRSF2 P95H/wt), 67.2%; in the assay with MOLM14 (SRSF2 genotype: SRSF2 wt/wt), 54.8%. The cell viability in the assay on OCI-AML2 (SRSF2 genotype: P95H/wt) stood at 65.5%; in the assay with OCI-AML2 (SRSF2 genotype: wt/wt), 54.4%.

For `CNC(=O)c1c(F)cccc1Nc1nc(Nc2cc3c(cc2OC)CCN3C(=O)CN(C)C)nc2[nH]ccc12`, the cell viability with K562 (SRSF2 genotype: SRSF2 P95H/wt) is 6.79% and 7.34%; in the assay on K562 (SRSF2 genotype: SRSF2 wt/wt) it was 5.25%; in the assay with MARIMO (SRSF2 genotype: SRSF2 P95H/wt) it was 46.2%; with MARIMO (SRSF2 genotype: SRSF2 wt/wt) it was 38.8%; with MOLM14 (SRSF2 genotype: SRSF2 P95H/wt) it was 0.66%; in the assay with MOLM14 (SRSF2 genotype: SRSF2 wt/wt), 0.35%. In addition, the cell viability with OCI-AML2 (SRSF2 genotype: P95H/wt) stood at 0.91%; in the assay on OCI-AML2 (SRSF2 genotype: wt/wt), 1.46%.

For `COc1ccc(CCC(=O)c2c(O)cc(O[C@@H]3O[C@H](CO)[C@@H](O)[C@H](O)[C@H]3O[C@@H]3O[C@@H](C)[C@H](O)[C@@H](O)[C@H]3O)cc2O)cc1O` [Neohesperidin dihydrochalcone (Nhdc)], the cell viability with K562 (SRSF2 genotype: SRSF2 P95H/wt) was 107% and 83.6%; with K562 (SRSF2 genotype: SRSF2 wt/wt), 84.9%; in the assay with MARIMO (SRSF2 genotype: SRSF2 P95H/wt) it was 82.7%; in the assay with MARIMO (SRSF2 genotype: SRSF2 wt/wt), 90.5%; in the assay with MOLM14 (SRSF2 genotype: SRSF2 P95H/wt), 82.3%; with MOLM14 (SRSF2 genotype: SRSF2 wt/wt), 86.8%. For the same compound, the cell viability came to 89.6% in the assay on OCI-AML2 (SRSF2 genotype: P95H/wt) and 84.9% in the assay with OCI-AML2 (SRSF2 genotype: wt/wt).

Turning to `O=C(/C=C/c1ccc(O)c(O)c1)c1ccc(O)cc1O` [Butein], the cell viability was 62% and 61% in the assay with K562 (SRSF2 genotype: SRSF2 P95H/wt); 76.8% with K562 (SRSF2 genotype: SRSF2 wt/wt); 52.6% in the assay on MARIMO (SRSF2 genotype: SRSF2 P95H/wt); 64.7% in the assay on MARIMO (SRSF2 genotype: SRSF2 wt/wt); 52.4% in the assay on MOLM14 (SRSF2 genotype: SRSF2 P95H/wt); 47.8% with MOLM14 (SRSF2 genotype: SRSF2 wt/wt). Moreover, the cell viability is 84.1% in the assay on OCI-AML2 (SRSF2 genotype: P95H/wt) and 77.8% with OCI-AML2 (SRSF2 genotype: wt/wt).

With `CC(=O)OC(C)(C)CCC(=O)[C@](C)(O)[C@H]1[C@H](O)C[C@@]2(C)[C@@H]3CC=C4[C@@H](C[C@H](O)[C@@H](O)C4(C)C)[C@]3(C)C(=O)C[C@]12C` [Curcurbitacin IIA], the cell viability is 67.7% and 75.2% with K562 (SRSF2 genotype: SRSF2 P95H/wt); 77.4% in the assay on K562 (SRSF2 genotype: SRSF2 wt/wt); 80.9% with MARIMO (SRSF2 genotype: SRSF2 P95H/wt); 87.6% with MARIMO (SRSF2 genotype: SRSF2 wt/wt); 34.7% in the assay on MOLM14 (SRSF2 genotype: SRSF2 P95H/wt); 22.4% with MOLM14 (SRSF2 genotype: SRSF2 wt/wt). Further, the cell viability with OCI-AML2 (SRSF2 genotype: P95H/wt) was 21.4%; in the assay with OCI-AML2 (SRSF2 genotype: wt/wt), 28.8%.

As to `COc1ccc(Cl)c(Nc2nc3ccccc3nc2NS(=O)(=O)c2cccc(NC(=O)C(C)(C)N)c2)c1` [Pilaralisib (XL147)], the cell viability was 87.3% and 96.2% with K562 (SRSF2 genotype: SRSF2 P95H/wt); 84% in the assay with K562 (SRSF2 genotype: SRSF2 wt/wt); 68.6% in the assay with MARIMO (SRSF2 genotype: SRSF2 P95H/wt); 66% in the assay with MARIMO (SRSF2 genotype: SRSF2 wt/wt); 59.3% in the assay on MOLM14 (SRSF2 genotype: SRSF2 P95H/wt); 55% in the assay with MOLM14 (SRSF2 genotype: SRSF2 wt/wt). Also, the cell viability worked out at 52.3% with OCI-AML2 (SRSF2 genotype: P95H/wt) and 54.6% with OCI-AML2 (SRSF2 genotype: wt/wt).

On to `O=C(O)c1c[nH]c2ccccc12` [Indole-3-carboxylic acid], for which the cell viability in the assay with K562 (SRSF2 genotype: SRSF2 P95H/wt) was 103% and 92%; in the assay with K562 (SRSF2 genotype: SRSF2 wt/wt), 100%; with MARIMO (SRSF2 genotype: SRSF2 P95H/wt), 97.8%; in the assay with MARIMO (SRSF2 genotype: SRSF2 wt/wt), 110%; in the assay on MOLM14 (SRSF2 genotype: SRSF2 P95H/wt), 94.3%; in the assay on MOLM14 (SRSF2 genotype: SRSF2 wt/wt), 101%. The cell viability came to 92.3% in the assay with OCI-AML2 (SRSF2 genotype: P95H/wt) and 114% with OCI-AML2 (SRSF2 genotype: wt/wt).

With `CN(C)CC/C=C1/c2ccccc2COc2ccc(CC(=O)O)cc21` [Olopatadine hydrochloride (Opatanol)], the cell viability was 105% and 106% with K562 (SRSF2 genotype: SRSF2 P95H/wt); 102% with K562 (SRSF2 genotype: SRSF2 wt/wt); 101% in the assay with MARIMO (SRSF2 genotype: SRSF2 P95H/wt); 114% in the assay with MARIMO (SRSF2 genotype: SRSF2 wt/wt); 107% with MOLM14 (SRSF2 genotype: SRSF2 P95H/wt); 104% in the assay with MOLM14 (SRSF2 genotype: SRSF2 wt/wt). Also, the cell viability in the assay on OCI-AML2 (SRSF2 genotype: P95H/wt) is 95.4%; in the assay on OCI-AML2 (SRSF2 genotype: wt/wt), 105%.

A word on the cell viability: it is a read-out of living cells in per cent, often relative to untreated cells.

The values above are taken from the supplement of paper PMC10981050.
